# Data taken from PubChem BioAssay AID1745845 (National Center for Advancing Translational Sciences (NCATS), 2022).
# Hit rate of the full screen: of about 360,000 compounds, about 2,600 (0.72%) were called active. A call without a number means that no potency is given here. Roughly 5% stayed inconclusive and do not appear here. The sample as a whole holds a higher share of actives than the screen did. Unmarked numbers belong to inactive results. Calls follow the shape of the dose curve; as a rule, active = well fitted inhibition curve with a large enough effect; inconclusive = small, poorly fitted or top-dose-only effect; inactive = no such curve, though single readings can be large or run the other way.
# Experiment: Primary qHTS for Inhibitors of ATXN expression; also: nearly all actives have a fitted effect of over 55% in size
# Conditions: HEK-293 ATXN2-luciferase reporter, luminescence, 24 h; series mostly up to 57 µM
# Description: University of Utah School of Medicine, Salt Lake City, Utah
# Spinocerebellar ataxia type 2 (SCA2) is a multisystem neurodegenerative disease caused by a dominantly acting mutation leading to expansion of a polyQ domain in the ataxin-2 protein (ATXN2). SCA2 patients develop progressive ataxia and later lose function in other neuronal systems. Prominent parkinsonian signs develop in some patients. Like many neurodegenerative disorders, no symptomatic or disease-modifying treatments are known.
# The primary objective of the proposed research is to identify compounds inhibiting ATXN2 expression and to test them for efficacy in SCA2 mouse models. We have developed a cell-based assay paired with an in vivo mouse model using identical luciferase expression constructs. This approach takes advantage of an ATXN2-luciferase transgene, with the luciferase gene flanked by the upstream and downstream portions of the ATXN2 gene. Here we describe a 5-7 dose quantitative high thoroughput screen (qHTS) for compounds lowering ATXN2 expression. We screened the NIH Molecular Libraries Small Molecule Repository (MLSMR) and NCGC's mechanistically annotated (MIPE) and drug repurposing (NPC) collections of compounds for lowering expression of an ATXN2-luciferase reporter in HEK-293 cells. The assay is a multiplexed cell viability assay to ensure target reduction in the absence of cytotoxicity. Secondary qHTS assays included a CMV-luciferase reporter expressed in HEK-293 cells as well as a biochemical assay using recombinant luciferase to detect inhibitors of the reporter enzyme. Compounds that inhibit ATXN2 expression but is not cytotoxic were selected for confirmatory and secondary screens.
# PROTOCOL TABLE (as described by Inglese J, Shamu CE and Guy RK. 2007)
# SEQUENCE No. (e.g., 1, 2, 3, etc.); […] (e.g., Cells, Incubation, Reagent, etc.); VALUE; DESCRIPTION.
# 1; Cells; 4 uL; white, solid bottom, 1536-well Greiner assay plate.
# 2; Incubation; 2 hr; 37 degree C in 5% humidified CO2.
# 3; Compounds; 23 nL; Kalypsis pintool (Wako USA) equipped with a 1536-well pin head.
# 4; Incubation; 24 hr; 37 degree C in 5% humidified CO2.
# 5; Reagent; 1 uL; Gly-Phe-7-Amino-4-trifluoromethylcoumarin.
# 6; Incubation; 30 min; 37 degree C in 5% humidified CO2.
# 7; Detection; Fluorescence; ViewLux plate reader (PerkinElmer).
# 8; Reagent; 3 uL; SteadyGlo luciferase solution (Promega).
# 9; Incubation; 5 min; room temperature.
# 10; Detection; Luminescence; ViewLux plate reader (PerkinElmer).
# NOTES (numbers refer to Sequence numbers above)
# 1. S2 cells expressing ATXN2-luciferase reporter were suspended in phenol-red free DMEM and dispensed in assay plates using a Multidrop Combi dispenser (Thermo Fisher Scientific).
# 2. Assay plates were incubated. Evaporation was prevented by covering assay plates with metal lids containing holes to allow gas diffusion.
# 3. Compounds were added in a dose response manner with the final concentrations of 57, 11.4, 2.28, 0.46, 0.091, 0.018, 0.0037 uM. Vehicle-only plates, with DMSO being pin-transferred to columns 5-48, were inserted uniformly at the beginning and the end of each library to monitor and record any shifts in assay performance.
# 5. 125 uM Gly-Phe-7-Amino-4-trifluoromethylcoumarin (MP Biomedicals) working concentration was used at a final concentration of 25 uM.
# 7. To assess cell viability; the assay plates were read using the ViewLux high-throughput CCD imager (PerkinElmer), wherein single end-point fluorescence measurement was acquired (excitation 405/10; emission 540/25 nm).
# 8. Detection reagent SteadyGlo Luciferase (Promega) was added to the assay plate.
# 10. Luminescence is then measured on the ViewLux imager equipped with a clear emission filter using a 2 sec exposure. All screening operations were performed on a fully integrated robotic system (Kalypsys) containing one RX-130 and two RX-90 anthropomorphic robotic arms (Staubli).
# […]
# Potency is read from the fitted curve at half-maximal effect.
row,Structure (SMILES),Potency
1,Cc1ccc(-c2nc(S(=O)(=O)c3ccc(C)cc3)c(N3CCCCCC3)o2)cc1,inactive
2,Cc1nnc(N/N=C/c2ccccn2)[nH]c1=O,2 µM (active)
3,COc1ccc(C(=O)/C=C/Nc2ccccn2)cc1,8.91 µM (active)
4,Cc1ccc(CN2CCCn3nc(C(=O)NCc4ccccc4Cl)cc3C2=O)cc1,inactive
5,COC(=O)c1c(NC(=O)CCCOc2ccccc2)sc2c1CCC(C)C2 (stereo not given),inactive
6,COc1ccc(Cl)cc1N(CC(=O)N/N=C/c1ccc(OCC(N)=O)cc1)S(C)(=O)=O,inactive
7,NC(=O)C(=O)N/N=C/c1ccc([N+](=O)[O-])o1,inactive
8,COc1ccc(NC(=O)C(=O)NCc2ccco2)cc1,inactive
9,COc1cc(NS(=O)(=O)c2cccs2)cc(OC)c1,inactive
10,COc1cc(/C=N/NC(=O)c2cc(-c3ccccc3C)nc3ccccc23)cc(OC)c1O,inactive
11,COC(=O)[C@@]1(Sc2ccc(C)cc2)CC(=O)N(c2cccc(SC)c2)[C@@H]1c1ccccc1,inactive
12,CN(CC(=O)Nc1ccccc1F)S(=O)(=O)c1ccc2c(c1)c(=O)n(C)c(=O)n2C,inactive
13,Cc1nc2c(OCc3ccc(Cl)cc3Cl)cccn2c1N(C)CC1CC1,inactive
14,COC(=O)c1ccccc1NC(=O)c1cc(-c2ccccc2O)no1,inactive
15,CCOc1ccc(NS(=O)(=O)c2ccc(N)cc2)nn1,inactive
16,Cc1onc(C(=O)NCc2ccc(F)cc2)c1[N+](=O)[O-],inactive
17,Cc1ccc(S(=O)(=O)c2c(Nc3cccc(Cl)c3)sc(C(=O)c3ccc4c(c3)OCO4)c2N)cc1,inactive
18,c1cncc(CN2CCC(n3ncc4c(N5CCOCC5)nc(-c5ccc6[nH]ccc6c5)nc43)CC2)c1,21.7 µM (active)
19,Cc1ccc(Cl)cc1NC(=O)CN1CCN(S(=O)(=O)N2CCOCC2)CC1,inactive
20,CCc1ccc(C=C2SC(=S)NC2=O)cc1,inactive
21,COc1cccc(CNCc2c(C(=O)O)n(Cc3ccc(C)cc3)c3cc(C)ccc23)c1OC,inactive
22,CC(=O)Nc1cccc(-c2ccnc3c2CC(C)(C(=O)NCc2ccco2)O3)c1 (stereo not given),inactive
23,COc1ccc(Cn2ccc3nc(C)c(C(=O)Nc4ccc(C)c(F)c4)cc3c2=O)cc1,inactive
24,CCCCC(=O)NC(c1ccc(OC)c(OC)c1)c1ccc2cccnc2c1O (stereo not given),5.01 µM (active)
25,C=CCn1c(C)cc(C(=O)CN2C(=O)c3ccccc3C2=O)c1C,7.08 µM (active)

row,Structure (SMILES),Potency
1,CN(c1ccccc1)S(=O)(=O)c1ccc(Cl)c(C(=O)NCCc2c[nH]c3ccccc23)c1,inactive
2,O=[N+]([O-])c1c(NCCO)cc(Sc2nc3ccccc3s2)c2nonc12,14.1 µM (active)
3,Cc1cc(C)n(-c2nnc(N3CCN(c4ccccc4)CC3)nn2)n1,inactive
4,O=C1NC[C@H](Cc2ccc(O)cc2)N(C[C@@H]2CCCN2C[C@H](Cc2ccccc2)N2C[C@H](Cc3ccccc3)N(CC3CCCCC3)C(=O)C2=O)C1=O,inactive
5,Cc1ccc(S(=O)(=O)c2nnn3c2nc(N2CCN(c4ccccc4F)CC2)c2cc(Cl)ccc23)cc1C,inactive
6,COCC(C)NS(=O)(=O)c1ccc(N2CCCCS2(=O)=O)cc1 (stereo not given),inactive
7,O=C(Nc1ccnn1C1CCN(Cc2cccc(OCCO)c2)CC1)C1CCCC1,inactive
8,CC1CCCN(C(=O)CN2C(=O)c3ccccc3S2(=O)=O)C1 (stereo not given),inactive
9,C[C@]12CCC3=C4CCC(=O)C=C4CC[C@@H]3[C@H]1CC[C@@]2(O)CC#N,inactive
10,COc1ccc2cc1Oc1ccc(cc1)C[C@H]1c3cc(c(OC)cc3CCN1C)Oc1c(O)c(OC)cc3c1[C@H](C2)N(C)CC3,25.1 µM (active)
11,CCN(CC)CCN(C(=O)c1cccc([N+](=O)[O-])c1)c1nc2ccc(OC)cc2s1,inactive
12,O=C1NC(=O)C(=Cc2cccc(C(F)(F)F)c2)S1,inactive
13,CCOc1cc2[nH]c(=O)n(Cc3ccc(C(=O)NCCN(CC)CC)cc3)c(=O)c2cc1OCC,inactive
14,O=C(O)CSc1c2c(nc3cc(C(=O)Nc4cccc(C(F)(F)F)c4)ccc13)CCCC2,inactive
15,CCCc1c2oc(C(=O)O)cc(=O)c2cc2c(=O)cc(C(=O)O)n(CC)c12,inactive
16,CC1CC(C)(C)n2c(O)c(N=NC(N)=S)c3cccc1c32 (stereo not given),28.2 µM (active)
17,Cc1ccc(S(=O)(=O)N2CCC(C(=O)Nc3cc(C)ccc3C)CC2)cc1,inactive
18,CN(C)C(=O)c1cccc(-c2cnc3sc(NCc4ccc5c(c4)OCO5)nn23)c1,inactive
19,COc1ccccc1-n1nnnc1SCC(=O)NC(=O)Cc1ccccc1,inactive
20,CN(Cc1ccc(F)cc1)C(=O)CN1C(=O)c2ccccc2S1(=O)=O,inactive
21,Cc1cc(Nc2cccc(C(F)(F)F)c2)nc2ccc(NC(=O)c3ccc(=O)[nH]c3)cc12,inactive
22,COc1ccc(CC(N)c2csc(NC(=O)Cc3ccccc3)n2)cc1 (stereo not given),inactive
23,Cc1cc(Nc2cc(CN3CCOCC3)c3nc(C)c(Cc4ccc(Cl)cc4F)n3n2)n[nH]1,19.3 µM (active)
24,COc1cccc(CN2CCC(C(=O)NC(c3ccc4c(c3)OCO4)c3ccccn3)CC2)c1 (stereo not given),inactive
25,Fc1ccc(-n2ncc3c(Nc4ccc(Oc5ccccc5)cc4)ncnc32)cc1,inactive
